This is an account of results in ChEMBL document CHEMBL3988442, “University of Dundee, Small-Polar-MMV Screening Library” (2021).

Screen size: about 48,000 compounds; about 13,000 (27%) showed an effect of 50% or more. The list shows a part of the results.

This test deals with Wolbachia pipientis. The experiment in a line: Anti-Wolbachia Cell-Based Screen. It is filed as functional. Further details: scale not given: in the data most compounds retested in dose-response had high values. Particulars: 5 µM.
Regarding `O=C(Nc1ccc(-n2cccn2)cc1)N1CCOCC(O)C1` (centres undefined), the “Percent Effect” value was 0.445%.
The value for `Cc1oc(-c2cccs2)nc1C(=O)N1CCCC1Cn1cccn1` (centres undefined) was 103.5%; that for `CC(=O)N1CCc2nc3sc(C(N)=O)c(N)c3c(C(F)(F)F)c2C1` was 0.4865%.
As for `O=C(c1nnn(-c2ccccc2F)c1-c1ccccn1)N1CCSCC1`, the “Percent Effect” value is given as 6.252%.
The same measure for `Cc1nc(C)n(CC2CN(Cc3cccnc3)CCO2)n1` (centres undefined): 5.869%; for `O=C(O)C(F)(F)F.O=C(O)C(F)(F)F.O=C(c1c[nH]cn1)N1CCCn2c(CN3CCCCC3)nnc2C1`: 0.5876%.
In the case of `CC(=O)NCC1CCN(CC2CCOc3ccccc3C2)CC1` (centres undefined), the “Percent Effect” value is 6.943%.
The same measure for `COCCN(C)C[C@H]1C[C@H](CO)CN(C(=O)c2ccn(C)c(=O)c2)C1`: 59.73%.
Take `O=c1[nH]c(N2CCCCC2)nc2nccc(-c3ccc4c(c3)OCO4)c12`: the “Percent Effect” value is recorded as 81.44%.
As to `O=C(C1SCCc2sccc21)N1CC(O)C1` (centres undefined), the “Percent Effect” value was -8.874%.
On to `CCS(=O)(=O)CC(=O)NC(C)c1ccc(F)cc1F` (centres undefined), for which the “Percent Effect” value was found to be 5.956%.
As for `Cc1cccc(-c2nnn3c2COC(CNC(=O)N2CCCC2)C3)c1` (centres undefined), the “Percent Effect” value was 9.642%.
As for `NC(=O)C1CCN(C(=O)c2cccn2Cc2cccs2)CC1`, the “Percent Effect” value is 117.1%.
The same measure for `CN1CCOC(C(=O)Nc2ccc3c(c2)nc(C(C)(C)C)n3C)C1` (centres undefined): 1.099%; for `O=C(O)C(F)(F)F.O=C([C@H]1C[C@@H]2CCN(c3cccc(F)c3)C[C@H]2O1)N1CCCC1`: 111.1%.
The value for `Cc1cccnc1CN(C)C(C(=O)O)c1ccc(-c2ccn[nH]2)cc1` (centres undefined) was -12.44%.
The same measure for `Cc1cc(CN(C)CC2CCCCC2)no1`: -1.2%; for `O=C(c1cc(F)ccc1F)C1CCN(C(=O)c2ccccn2)CC1`: 7.01%; for `Cn1cc(CC(=O)N2CCOC(c3nc(C(C)(C)C)n[nH]3)C2)cn1` (centres undefined): -9.292%.
Turning to `CC(C)CCN1C2(CCN(C(=O)CN(C)C)C2)c2ccccc2S1(=O)=O.O=C(O)C(F)(F)F` (centres undefined), the “Percent Effect” value was 95.71%.
Take `N#Cc1ccnc(SCC2CN=C(N3CCOCC3)S2)c1` (centres undefined): the “Percent Effect” value was 11.27%.
On to `COc1ccc(OC)c(C(O)CNC(=O)Nc2ccc(F)cc2F)c1` (centres undefined), for which the “Percent Effect” value amounted to 81.01%.
Turning to `CC[C@@H](C)[C@@H](N)C(=O)Nc1cccc(-c2cnc(N)nc2)c1`, the “Percent Effect” value came to 118.7%.
The same measure for `Cc1nnc(NC(=O)N2CCCCC2CCO)s1` (centres undefined): -9.567%; for `CN1CCCN(c2ncnc(N3CCOCC3)c2N)CC1`: 103.9%.
The same measure for `Cc1nc(-c2noc3ccc(C(=O)NCCN4CCOCC4)cc23)cs1`: -14.65%; for `Cc1noc2ncc(C(=O)N3CCCC(n4ccnc4C)C3)cc12` (centres undefined): -5.392%.
The value for `CCCNC(=O)C(C)Nc1cccc(Oc2ccc(C#N)cn2)c1` (centres undefined) was -3.4%; that for `CN(C)C1CCCN(Cc2cccc(Cn3cccn3)c2)CC1` (centres undefined) was -12.17%; that for `N#CC(NC(=O)CCC1CCC1)c1cnn(-c2ccccc2)c1` (centres undefined) was 1.369%.
Regarding `Cc1cc(C)n(-c2ccc(NCCNS(=O)(=O)c3ccccc3)nn2)n1`, the “Percent Effect” value was 5.574%.
`O=S(=O)(C1CC1)N1CCc2ncnc(N3CCOCC3)c2CC1`: the “Percent Effect” value is given as 100.4%.
Turning to `Cc1nc(Cn2c3c(ccc2=O)CC(NC(C)C)CC3)cs1.O=C(O)C(F)(F)F.O=C(O)C(F)(F)F` (centres undefined), the “Percent Effect” value turned out to be 95.6%.
The same measure for `O=C(NC1CC1)N1CCOC2(CCCN(c3cccc(F)c3)C2)C1` (centres undefined): -2.504%; for `COc1ccc(-n2c(CO)nc3ccccc32)cc1CO`: -2.808%; for `c1cc(CCNc2ncnc3c2CCN(Cc2ccoc2)CC3)ccn1`: -12.64%.
The value for `CC(=O)N1CCCN(CCn2nc3ccccn3c2=O)CC1` was 104.1%; that for `Cn1ccnc1CN1CCc2c(COCC3CC3)nn(C)c2C1` was 104.2%.
On to `CCNc1ncc(C(=O)NC2COC3(CCCC3)C2)cn1` (centres undefined), for which the “Percent Effect” value is listed as -5.692%.
Turning to `O=C(CCCc1cn[nH]c1)N1C[C@@H](CN2CCOCC2)[C@@H](CO)C1`, the “Percent Effect” value is listed as 24.78%.
The same measure for `CCOCC1CN(C(=O)c2cc(C)oc2C)Cc2c1cnn2C.O=C(O)C(F)(F)F` (centres undefined): 4.422%.
The value for `CN(C)CCNc1ccc(-c2nc(-c3ccccc3F)no2)cn1` was -20.15%; that for `CC(C)C1CN(Cc2c[nH]cn2)CCCN1CC1CC1` (centres undefined) was 17.94%; that for `COCc1cc(O)nc(C2CCCN(Cc3cccc(Cl)c3Cl)C2)n1` (centres undefined) was 101.5%.
With `CCCc1cc(C(=O)N2CC(c3ccncc3)C2)ccn1`, the “Percent Effect” value is recorded as -34.73%.
As for `Cn1cc(CN2CCc3ncn(C)c3C2COCc2cccnc2)cn1` (centres undefined), the “Percent Effect” value is recorded as -2.593%.
The same measure for `CS(=O)(=O)CCN1CCSCC1c1ccc(Cl)cc1` (centres undefined): -3.973%; for `Cc1nsc(N2CCN(C(=O)Nc3cccc(C#N)c3)CC2)n1`: -11.67%; for `Cc1nc(CN2CCCC(Nc3ncnc4ccsc34)C2)no1` (centres undefined): 36.74%.
The same measure for `Cc1cc(F)c2c(c1)CCCN2C(=O)c1cncc(Br)c1`: 14.39%.
In the case of `CCc1nc(C2CCCN2C(=O)c2ncoc2CC)no1` (centres undefined), the “Percent Effect” value came out at 6.406%.
For `Cn1ccnc1CN1CCC2(CC(=O)N(c3ccsc3)C2)C1.O=C(O)C(F)(F)F` (centres undefined), the “Percent Effect” value was found to be 6.522%.
Take `COc1cccc(Nc2nc(C3CCNCC3)c3ccccn23)c1.Cl`: the “Percent Effect” value amounted to 85.66%.
The same measure for `FCCOc1cccc(NCc2c[nH]nc2-c2cccnc2)c1`: -17.01%.
The same measure for `CC(C)C(C(=O)N1CCN(Cc2ccncc2)CC1)n1cncn1` (centres undefined): -9.917%; for `CN(CCCNS(=O)(=O)N1CCC2(CC1)OCCO2)c1ccccc1`: 15.24%.
The value for `CC(C)COC(=O)N1CC(=O)N(CCc2ccccc2)CC(O)C1` (centres undefined) was 128.8%; that for `CCN(CC1CCOC1)C(=O)c1cccnc1N1CCOCC1` (centres undefined) was -1.739%.
With `C=C(C)COc1cccc(CN(CC)Cc2noc(C)n2)c1`, the “Percent Effect” value amounted to -43.03%.
`CN(C)C(=O)c1ccc(NCCNc2ccc3ccccc3n2)nc1`: the “Percent Effect” value is -5.082%.
With `NC(=O)Cn1ccnc1C1CCCN(Cc2nc3ccccc3s2)C1` (centres undefined), the “Percent Effect” value is on record as 1.02%.
The value for `CN(CCc1nc2ccccc2c(=O)[nH]1)CCC(F)(F)F` was -6.377%; that for `CC(C)CCN1CCNC(=O)C1CC(=O)N1CCc2sccc2C1` (centres undefined) was -6.453%; that for `N#Cc1cccc(CS(=O)(=O)NCC(O)Cc2ccccc2)c1` (centres undefined) was -5.845%.
The value for `CN1CCc2[nH]nc(C(=O)N3CCC4(CN(C)C(=O)O4)C3)c2C1` (centres undefined) was 3.232%; that for `Cc1ncsc1-c1ccn(CC(=O)Nc2cnn(C)n2)n1` was -5.489%; that for `Cc1nn(C)c(N(C)C)c1CNCc1cccc(Cn2cccn2)c1` was 3.492%.
The same measure for `Cc1ccc(C2CSCCN2C(=O)C2=CCCC2)o1` (centres undefined): -12.79%; for `Cn1cc(CN2CCCC(CCc3c(F)cccc3F)C2)cn1` (centres undefined): 4.691%; for `Cc1cc(C)n(CC2CCCN2C(=O)c2ccc(NC3CC3)nc2)n1` (centres undefined): 104.7%.
Consider `COCCNC(=O)[C@H]1C[C@@H]2CCN(CCc3ccccc3)C[C@@H]2O1.O=C(O)C(F)(F)F`, for which the “Percent Effect” value was -51.54%.
With `Cc1nc(CN2CCCC(CCc3ccc(F)cc3F)C2)c[nH]1` (centres undefined), the “Percent Effect” value was 10.82%.
Regarding `CNC(=O)CCNC(=O)c1cccc(Cn2nc(C)cc2C)c1`, the “Percent Effect” value is reported as -10.69%.
As for `Cc1noc(COCC(=O)Nc2ncccc2Br)n1`, the “Percent Effect” value was -14.88%.
As to `CC(C)c1noc(CN(C)C(=O)c2ccccc2-c2nc[nH]n2)n1`, the “Percent Effect” value is given as -15.19%.
`COCCN1CCCC(Cc2cnc(-c3c(C)nn(C)c3C)cn2)C1` (centres undefined): the “Percent Effect” value was determined as 161.1%.
The same measure for `CCc1cc(N2C[C@H](C3CC3)[C@@H](N)C2)nc(N2CCCC2)n1`: 13.06%; for `Cn1cccc1-c1cc(C(=O)N2CCCCC2c2ccc(F)cc2)[nH]n1` (centres undefined): 6.407%.
The value for `CN(C)CCn1c2c(ccc1=O)CC(NC(=O)NC1CCCC1)CC2.O=C(O)C(F)(F)F` (centres undefined) was 92.43%.
The value for `O=S(=O)(c1ccc(F)cc1)n1cc(Cl)cn1` was 120.8%; that for `O=C(Cn1nc2c(cc1=O)CSCC2)NC(Cc1ccccc1)C(=O)O` (centres undefined) was 28.51%.
Turning to `CC(C)Nc1ncc(CN2C[C@@H](CN3CCC(O)CC3)[C@@H](CO)C2)cn1`, the “Percent Effect” value was -6.538%.
Take `Cc1cccc(NCCNc2ccc(C#N)cn2)n1`: the “Percent Effect” value was 14.53%.
The value for `CC(CCN1CCCC1=O)NCc1cnc(C2CCC2)s1` (centres undefined) was 5.748%.
Regarding `CN(Cc1ccc(F)cc1)CC1(O)CCCN(CC(C)(C)C)C1=O` (centres undefined), the “Percent Effect” value was 55.08%.
Consider `Cc1ccc(CN2CCOCC2c2[nH]ncc2C)cn1` (centres undefined), for which the “Percent Effect” value was determined as 135.2%.
As for `Cc1ccc(CNC(=O)C2CCN(C(=O)c3ccco3)CC2)n1C`, the “Percent Effect” value was found to be 1.7%.
Consider `O=C(NCCNCC1CNc2ccnn2C1)c1ccc(F)cc1` (centres undefined), for which the “Percent Effect” value was -19.45%.
With `Cc1ccc(N2CCC3(CC2)COCCN(c2nccs2)C3)nn1.O=C(O)C(F)(F)F.O=C(O)C(F)(F)F`, the “Percent Effect” value was 108.8%.
The same measure for `CN1CCCN(C(=O)NCCNc2cnccn2)CC1`: 104.7%; for `CSc1nc(N)cc(N2C[C@@H]3CC[C@H](C2)N(Cc2cscn2)C3=O)n1`: 0.1745%.
Turning to `CS(=O)(=O)N1CCC(N2CCCC2c2ccccn2)CC1` (centres undefined), the “Percent Effect” value is -15.97%.
The same measure for `O=C(NC1CC1)[C@@H]1C[C@@H]2CCN(Cc3ccccc3)C[C@@H]2O1.O=C(O)C(F)(F)F`: -0.7056%.
In the case of `CC(=O)N1Cc2cnc(C(C)(C)C)nc2C1`, the “Percent Effect” value is -14.29%.
The same measure for `CC(C)c1nc(C2CCCN(C(=O)CN(C)S(C)(=O)=O)C2)no1` (centres undefined): -21.51%; for `Cn1cc(C(=O)NC[C@H]2OC[C@@H]3CCN(C4CCOCC4)C[C@@H]32)cn1.O=C(O)C(F)(F)F`: -10.96%; for `Cc1c(Br)cccc1NC(=O)N(C)CCO`: -1.587%.
The same measure for `COc1ccc(CN2C[C@@H]3CN(C(=O)c4ccsc4)C[C@@H]3C2=O)cc1`: -7.26%; for `O=C(Cc1cccs1)N1Cc2nc(COCC3CC3)oc2C1`: 106.2%.
